From PubChem BioAssay (NCI)
Several values for one entry are separate records, joined by “and”; a condition that tells them apart may be missing. Equal values may be shown once. About 79,000 compounds went through this panel and 15% of them were active in at least one assay; those are over-represented in the sample as a whole. Rule as the data show it: active = growth inhibition above about 70%; inactive = the rest. Where a SMILES comes first, the peptide text is derived from it. The star is where a group is joined. Boc = CC(C)(C)OC(=O)*

Tests used:
[1] = NCI Yeast Anticancer Drug Screen. Data for the rad50 strain (AID 155);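 also: 0% = growth of vehicle-only cultures of the same strain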; conditions: S. cerevisiae rad50 strain growth inhibition, active compounds read high; at 50.0 µM unless noted
How it was run: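 Vehicle-treated cultures provide the reference for the growth inhibition reported for compound-exposed, repair-deficient yeast.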

[2] = NCI Yeast Anticancer Drug Screen. Data for the mec2-1 strain (AID 157); conditions: S. cerevisiae mec2-1 strain, active compounds read high; at 50.0 µM unless noted
How it was run: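 Vehicle-treated cultures served as reference for growth inhibition of compound-exposed mec2-1 yeast.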

[3] = NCI Yeast Anticancer Drug Screen. Data for the sgs1 mgt1 strain (AID 161);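 also: 0% = growth of cultures given vehicle only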; conditions: S. cerevisiae sgs1 mgt1 strain, active compounds read high; at 50.0 µM unless noted
How it was run: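 Mutant yeast exposed to compound; growth scored against vehicle-only wells.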

[4] = NCI Yeast Anticancer Drug Screen. Data for the cln2 rad14 strain (AID 165);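 also: 0% = growth equal to vehicle treated cultures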; conditions: S. cerevisiae cln2 rad14 strain, active compounds read high; at 50.0 µM unless noted
How it was run: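 Each compound was tested on cln2 rad14 yeast. Inhibition of growth was calculated against vehicle-exposed controls.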

[5] = NCI Yeast Anticancer Drug Screen. Data for the bub3 strain (AID 167); conditions: S. cerevisiae bub3 mutant strain, active compounds read high; at 50.0 µM unless noted
How it was run: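 Mutant yeast screening strain plus compound; vehicle-treated cultures serve as the 0% inhibition reference.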

[6] = NCI Yeast Anticancer Drug Screen. Data for the mlh1 rad18 strain (AID 175); conditions: S. cerevisiae mlh1 rad18 strain growth inhibition, active compounds read high; at 50.0 µM unless noted
How it was run: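 Vehicle-treated cultures served as the reference for growth inhibition in a yeast strain carrying DNA damage repair alterations exposed to each compound.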

Measured: growth inhibition

CCOC(=O)c1cc(C)ncc1N
inactive: [1] 9.85% | [2] 7.4% | [3] -7.1% | [4] 13.2% | [5] -0.95% | [6] 3.3%

CCOC(=O)/C(=N/Nc1ccc(Cl)cc1)N1C(=S)C=C(C)NN(C)C1=S
inactive: [1] -6.35% | [2] -13.4% | [3] -22.1% | [4] -6.4% | [5] -4.8% | [6] 8.15%

O=C1c2ccccc2C(=O)c2c1ccc1c3ccccc3n(-c3ccccc3)c21
inactive: [1] 7.4% | [2] 4.2% | [3] 18.4% | [4] -5.2% | [5] 6.65% | [6] 15.7%

COC1=CC2CC(C#N)C2(OC)C=C1 (stereo not given)
inactive: [1] -10.8% | [2] 5.75% | [3] -4.7% | [4] -18.2% | [5] -17.4% | [6] 1.8%

Cc1nc2ccccc2c2ccc([N+](=O)[O-])cc12
inactive: [1] 13.5% | [2] 4.45% | [3] 0.25% | [4] -31.1% | [5] -4.6% | [6] 12.3%

CCOC(=O)C1(Cc2ccccc2)Cc2cc3c(cc2C1)CCC3
inactive: [1] -23.1% | [2] -50.5% | [3] -23.7% | [4] -3.5% | [5] 2.6% | [6] -2.5%

CCOC(=O)CN(c1c(C)cc([N+](=O)[O-])c2ccccc12)S(=O)(=O)c1ccccc1
inactive: [1] 50.1% | [2] 13.8% | [3] 33.8% | [4] 6.65% | [5] 16.9% | [6] 12.2%

CCOC(=O)c1[nH]c(C)c(/C=N/O)c1C
inactive: [1] 22.9% | [2] -1.8% | [3] 6.65% | [4] 13.6% | [5] 10.1% | [6] 15.2%

Cc1ccccc1S(N)(=O)=O
inactive: [1] -17.7% | [2] -28.1% | [3] -22.6% | [4] -42.2% | [5] -6.95% | [6] 3.25%

Cc1ccc([N+](=O)[O-])cc1NC(=O)Sc1ccc(C(C)(C)C)cc1C
inactive: [1] 5.2% | [2] 6.9% | [3] 4.65% | [4] -11.4% | [5] 3.4% | [6] 8.8%

CCOC(=O)Cc1ccc(N(CCO)CCO)cc1
inactive: [1] 5.15% | [2] 7.4% | [3] 22.8% | [4] -0.2% | [5] 12.9% | [6] 5.55%

CCc1nnc2c(C)c(C)nc(C)n12
inactive: [1] 21.2% | [2] 1.55% | [3] -16% | [4] -16.1% | [5] 17.2% | [6] 1.6%

ClCCN1CCOC1=Nc1ccc2c(c1)CCCC2
inactive: [1] -21.2% | [2] -16.9% | [3] 2.6% | [4] 4.4% | [5] -7.25% | [6] -49.2%

COc1ccc2c(O)c(Oc3ccccc3)c(=O)oc2c1
inactive: [1] 0.5% | [2] 5% | [3] 4.25% | [4] 30.9% | [5] 15.3% | [6] 13.1%

O=C(c1ccccc1)N1c2ccc([N+](=O)[O-])cc2Sc2cc([N+](=O)[O-])ccc21
inactive: [1] 16.7% | [2] -3.45% | [3] 33.6% | [4] 8.35% | [5] -10.7% | [6] 13.1%

O=C(NCc1ccco1)Nc1ccccc1C(F)(F)F
inactive: [1] 2.3% | [2] 0.2% | [3] 18.5% | [4] 19.6% | [5] 20.4% | [6] 17.1%

CC(=O)OCCc1cc2ccccc2oc1=O
inactive: [1] -9.05% | [2] 23.9% | [3] -16.8% | [4] 8.6% | [5] 12.2% | [6] 9.25%

O=C(NCCCOC(=O)CCCCCCCCC(=O)OCCCNC(=O)NC(=O)c1c[nH]c(=O)[nH]c1=O)NC(=O)c1c[nH]c(=O)[nH]c1=O
inactive: [1] -11.5% | [2] -18.6% | [3] -7.85% | [4] 8.3% | [5] 6.05% | [6] -14.9%

CN[C@@H]1[C@H](O)[C@H](NC)[C@H]2O[C@@]3(O)C(=O)C[C@@H](C)O[C@H]3O[C@@H]2[C@H]1O
inactive: [1] 7.35% | [2] -23.1% | [3] -21.9% | [4] 7.45% | [5] -12.6% | [6] -9.1%

CCSC(SCC)C(NC(C)=O)C(O)C(O)C(O)CO (stereo not given)
inactive: [1] 28.7% | [2] 3.45% | [3] 3.7% | [4] 12.7% | [5] 15.2% | [6] 21.4%

CC(O)CCC(=O)c1nc2ccccc2s1 (stereo not given)
inactive: [1] -14.4% | [2] 19.2% | [3] 5.95% | [4] -6.3% | [5] 4.95% | [6] 3.5%

COCC(C)OC(=O)COc1ccccc1 (stereo not given)
inactive: [1] 1.05% | [2] -21.6% | [3] -10.4% | [4] -46.5% | [5] -4.35% | [6] -6.65%

O=C1OC(=O)C2C3CC(C(Br)C3Br)C12 (stereo not given)
inactive: [1] 3.8% | [2] -14.4% | [3] 7.8% | [4] -36.5% | [5] -1.2% | [6] 21.5%

CCN(CCN1CCCCC1)c1ccccn1
inactive: [1] 11% | [2] 1.3% | [3] 11.4% | [4] -35.7% | [5] 7.45% | [6] -10.9%

C1CN(C23OC4(N5CCOCC5)C5C6CC(C7C6C4C72)C53)CCO1 (stereo not given)
inactive: [1] -18.9% | [2] -3% | [3] -3.9% | [4] -43.1% | [5] -0.05% | [6] -11.2%

C=CC(=O)OCCN(CCCC)CCCC
inactive: [1] -12.9% | [2] -0.2% | [3] -10.9% | [4] -10.8% | [5] 6.75% | [6] 21.5%

O=S(=O)(CCCl)c1ccc(Br)cc1
inactive: [1] 51.6% | [2] 44.6% | [3] 56.7% | [4] 18.8% | [5] 39.4% | [6] 57.5%

CCOC(=O)CC(CC(=O)OCC)NC(=O)c1ccc(N(C)C(=O)OCc2ccccc2)cc1
inactive: [1] 40.1% | [2] 5.55% | [3] 34.9% | [4] 32.9% | [5] 14.7% | [6] 39.9%

O=C1C=C(c2ccccc2)C(c2ccccc2)C(c2ccccc2)C1 (stereo not given)
inactive: [1] 1.4% | [2] 21% | [3] 16.4% | [4] -5.35% | [5] 3.85% | [6] -3.1%

CCCCN=C(N)C(N)=NCCCC
inactive: [1] -13.8% | [2] -4.65% | [3] -5.7% | [4] -28.3% | [5] 0.5% | [6] -18.7%

Cc1ccc(C2=Nc3cc(C)c(Cl)cc3S(=O)(=O)NN2)cc1
inactive: [1] -29.1% | [2] -24.9% | [3] -48.8% | [4] -5.2% | [5] -18.5% | [6] -26.8%

O=C(F)c1cccc2ccccc12
inactive: [1] -25.9% | [2] -14.7% | [3] -1% | [4] 7.6% | [5] -19.6% | [6] -31.3%

COC(=O)C(Cc1c[nH]c2ccccc12)NC(=O)C(Cc1c[nH]c2ccccc12)NC(=O)C(Cc1c[nH]c2ccccc12)NC(=O)C(Cc1c[nH]c2ccccc12)NC(=O)C(Cc1c[nH]c2ccccc12)NC(=O)C(Cc1c[nH]c2ccccc12)NC(=O)OC(C)(C)C (stereo not given) (Boc-WWWWWW-OMe; configuration not given here)
inactive: [1] -6.8% | [2] -12.7% | [3] -18.4% | [4] 7.25% | [5] 8.25% | [6] 16.4%

N#C/C(=C/NC(N)=S)C(N)=O
inactive: [1] -25.6% | [2] 10.3% | [3] -16.4% | [4] 14.6% | [5] -27.1% | [6] 20.7%

O=c1n(CC2CO2)c(=O)n(CC2CO2)c(=O)n1CC1CO1 (stereo not given)
inactive: [1] -8.4% and -1.15% | [2] 11.6% and 8.65% | [3] 19.7% and -18.9% | [4] -25.3% and -6.25% | [5] 26.1% and -34% | [6] 28.1% and 2.45%

Cc1ccc2c(-c3cccc4ccccc34)c3ccccc3cc2c1
inactive: [1] 5.45% | [2] 9.65% | [3] -12% | [4] -8.4% | [5] 8.95% | [6] -7.75%

Cc1ccc(OC(=O)Oc2ccc(C)cc2)cc1
inactive: [1] 18.8% | [2] 1.9% | [3] 4.35% | [4] -6.9% | [5] 7.05% | [6] 18%

O=C(Sc1ccc(Br)cc1)c1ccccc1
inactive: [1] 29.1% | [2] 24.2% | [3] 1.15% | [4] 13.2% | [5] 10.4% | [6] 1.25%

O=[N+]([O-])c1cc(Cl)ccc1S(=O)(=O)N1CCCc2cc(Cl)ccc21
inactive: [1] 66.2% | [2] 51.8% | [3] 64.8% | [4] 62.1% | [5] 63.6% | [6] 62%

Cc1cc(Nc2nnc(-c3cccnc3Oc3ccccc3)s2)ccc1Br
inactive: [1] 1.25% | [2] -6.85% | [3] -11.6% | [4] 16.7% | [5] 0.5% | [6] -5.35%
